The values that follow come from PubChem BioAssay (NCATS).

“And” between values parts separate entries of the source, which are not always exact repeats. Equal entries are not always repeated. A number with no mark means an inactive call. Records with an inconclusive call do not appear. The source made the active and inactive calls. Unless noted, calls come from the whole dose curve. Where only a bound is given, the exact number is not on record here.

Experiment [1] is described as follows: AP1 Signaling Pathway (AID 357; active = well fitted curve in either direction with a large enough effect, not every such curve was filed as active;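 note: ME-180 reporter cells stimulated with EGF at its EC50 level; % is set by controls: 0 for no effect and ±100 for the full control effect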). The procedure, abridged:
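In this screen, ME-180 cells in Opti-MEM with 0.5% dialyzed FBS received EC50 EGF and compound titrations for 5 h. AP-1 reporter beta-lactamase was detected via CCF4 ratio, giving AC50 for positive and negative modulators.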

In experiment [2] the target is Cytochrome P450 1A2 (Homo sapiens) (UniProt P05177). Briefly: p450-cyp1a2 (AID 410). Note: potency is the fitted concentration of half-maximal effect. A digest of the protocol:
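20nM CYP1A2 with 100uM Luciferin-ME (at Km) in 100mM KPO4; compound preincubated 10 min, NADPH regeneration added, 60 min at room temperature. Luciferin quantified by luminescence after detection reagent; normalized to 57 uM furafylline.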

Experiment [3] can be described thus: NFAT Signaling Pathway (AID 444; active = well fitted curve in either direction with a large enough effect, not every such curve was filed as active;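 note: carbachol stimulus at about its EC50 of 1 µM final; % is set by controls: 0 for no effect and ±100 for the full control effect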). The procedure, abridged: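 Jurkat cells with NFAT-driven β-lactamase reporter and co-expressed M1 receptor, stimulated with carbachol (final 1 uM, ~EC50), compound titration, 5 h at 37 °C. CCF4 loaded 1 h at RT; 460/530 nm ratio gave %activity and AC50.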
Experiment [4] can be described thus: Stat Signaling Pathway (AID 446; active = well fitted curve in either direction with a large enough effect, not every such curve was filed as active;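 note: ME-180 cervical cancer cells given 40 pM IL-6 alongside compound; SIE-controlled beta-lactamase reporter measured as 460/530 nm FRET emission ratio; % is set by controls: 0 for no effect and ±100 for the full control effect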). The note with it: ME-180 (cervical carcinoma) SIE beta-lactamase reporter, IL-6 stimulated, 5 h. A digest of the protocol: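 IL-6/STAT signaling read in ME-180 cells via an SIE beta-lactamase reporter. Stimulus was 40 pM IL-6 (its AC50) for 5 hrs, so both activation and inhibition register.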
For experiment [5], the target named is Glucocorticoid receptor (Homo sapiens) (UniProt P04150). The experiment is described as follows: GR-GFP Redistribution (AID 450;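 active = compounds whose dose series gives a full or clear partial fitted curve of increased nuclear translocation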; note: potency is the fitted concentration of half-maximal effect). The note with it: U2OS GR-GFP nuclear translocation, laser cytometry, 2 h.
The target is the same in experiment [6]. Briefly: GR-EFC Redistribution (AID 451). Note: potency is the fitted concentration of half-maximal effect. As to conditions: CHO-K1 GR-EFC translocation, beta-gal luminescence, 2 h. A digest of the protocol:
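CHO-K1 cells expressing nuclear EA and GR-ED fragments of b-gal; compounds titrated up to 46 uM final, 2 h at 37 C. GR nuclear translocation read as complemented b-gal luminescence after 1 h RT detection.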

The target in experiment [7] is Mitogen-activated protein kinase 10 (Mus musculus) (UniProt Q61831). The experiment is described as follows: JNK3 AlphaScreen Assay (AID 530; active = well fitted curve in either direction with a large enough effect, not every such curve was filed as active;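 note: kinase came from lysate of stimulated human HepG2 cells; signal reports phosphorylation of biotinylated GST-cJun 1-79 at Ser73 with 10 µM ATP; % is set by controls: 0 for no effect and ±100 for the full control effect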). The procedure, abridged: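 Pre-activated (IL-1β/TNFα) JNK3 in HepG2 lysates phosphorylates biotin-GST-cJun(1-79), 10 uM ATP; anti-phospho-cJun(Ser73) AlphaScreen read at room temperature, pH 7.6 Tris buffer. Compounds pre-incubated 15 min as titrations.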

Experiment [8] can be described thus: Cell Viability - BJ (AID 421).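 Note: potency is the fitted concentration of half-maximal effect; cells exposed to compound for 40 hours at 37 °C before readout.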 As to conditions: BJ fibroblast viability, qHTS. The procedure, abridged:
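Quantitative HTS: ATP depletion in BJ cells after 40 hr compound exposure in complete culture medium, detected with CellTiter-Glo; AC50 from standard Hill fits.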

Experiment [9] is described as follows: Cell Viability - Jurkat (AID 426;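 active = dose-dependent loss of cell ATP signal giving a full or clear fitted curve, ranked by lower potency value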; note: potency is the fitted concentration of half-maximal effect). As to conditions: qHTS. A digest of the protocol: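 Jurkat (Clone E6-1) cells, 5000/well in complete medium, exposed to compounds for 40 hr at 37C; intracellular ATP measured by CellTiter-Glo luminescence after 20 min at room temperature. AC50 from Hill fits.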
In general terms: In qHTS, concentration-response curves come from the screen itself.

The nature of experiment [10]: Cell Viability - Hek293 (AID 427;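 active = compounds whose dose-response curve shows a full or clear partial loss of cell viability, called from curve shape rather than a numeric limit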;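 note: potency is the fitted concentration of half-maximal effect; cells exposed to compound for 40 hours at 37 °C before reading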). As to conditions: qHTS. The procedure, abridged: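 AC50 values derive from Hill-modelled concentration-response of ATP-based luminescence, normalized between DMSO-only and 100 uM tamoxifen controls. Cells were exposed in complete culture medium for 40 hr at 37 °C before detection.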
A short description of experiment [11]: Cell Viability - HepG2 (AID 433).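 Note: potency is the fitted concentration of half-maximal effect; potency for ATP loss meaning cytotoxicity.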 As to conditions: qHTS. The procedure, abridged: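 In this qHTS format, a 40 h, 37 °C compound incubation of HepG2 cells in complete medium precedes a 20 min CellTiter-Glo step at room temperature. Tamoxifen and doxorubicin serve as positive controls; Hill-equation fits yield AC50.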
A short description of experiment [12]: Cell Viability - MRC5 (AID 434).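 Note: potency is the fitted concentration of half-maximal effect; potency reflects cytotoxicity seen as loss of intracellular ATP.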 The note with it: MRC5 lung fibroblast viability, qHTS. The procedure, abridged:
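MRC5 normal human lung fibroblasts, 1500 cells/well, exposed to compound for 40 hr at 37 C. Cellular ATP was read by CellTiter-Glo luminescence; data normalized to DMSO and 100 uM tamoxifen, with AC50 from Hill fits.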

The nature of experiment [13]: Cell Viability - SK-N-SH (AID 435).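 Note: potency is the fitted concentration of half-maximal effect; compound exposure lasted 40 h at 37 °C.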 As to conditions: SK-N-SH neuroblastoma cell viability qHTS. A digest of the protocol: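 Human neuroblastoma line, 40 h exposure at 37 °C, ATP quantified via luciferase luminescence; DMSO and 100 uM tamoxifen define 0 and 100% inhibition for AC50 fitting.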
The nature of experiment [14]: Cell Viability - N2a (AID 540; active = well fitted curve in the direction sought with a large enough effect; an effect the other way counts as inactive or inconclusive;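 note: plate controls were DMSO alone for no effect and tamoxifen control for full effect; nearly all actives have a fitted effect of over 45% in size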). The note with it: N2a mouse neuroblastoma cell viability; activity change, negative = cytotoxicity: at 92.2 µM (top of the series). The procedure, abridged:
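Mouse neuroblastoma N2a cells, 1500/well, exposed to compounds 40 h at 37 °C in complete medium. Viability measured as cellular ATP by CellTiter-Glo luminescence; AC50 from Hill fits of concentration-response.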

The nature of experiment [15]: Cell Viability - NIH 3T3 (AID 541; active = well fitted curve in the direction sought with a large enough effect; an effect the other way counts as inactive or inconclusive;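 note: plate controls were DMSO alone for no effect and tamoxifen positive control for full effect; nearly all actives have a fitted effect of over 25% in size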). The note with it: NIH 3T3 cell viability, qHTS; at 92.2 µM (top of the series). A digest of the protocol: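 Mouse NIH 3T3 fibroblasts, 1000 cells/well, rested 5 hr at 37 °C, then exposed to compound for 40 hr at 37 °C in complete medium. Viability read as intracellular ATP by CellTiter-Glo luminescence; AC50 from Hill-equation fits of concentration-response data.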

The nature of experiment [16]: Cell Viability - HUV-EC-C (AID 542; active = well fitted curve in the direction sought with a large enough effect; an effect the other way counts as inactive or inconclusive; note: % is set by controls: 0 for no effect and ±100 for the full control effect; nearly all actives have a fitted effect of over 35% in size). The procedure, abridged: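 HUV-EC-C human vascular endothelial cells, 1000/well, exposed to compound for 40 hr at 37 °C in complete medium. Intracellular ATP was read by CellTiter-Glo luminescence. AC50 came from Hill-equation fits of concentration-response data.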
Experiment [17] can be described thus: Cell Viability - H-4-II-E (AID 543; active = well fitted curve in the direction sought with a large enough effect; an effect the other way counts as inactive or inconclusive; note: % is set by controls: 0 for no effect and ±100 for the full control effect; nearly all actives have a fitted effect of over 35% in size). A digest of the protocol:
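Rat hepatoma H-4-II-E cells, 1500 per well, treated 40 h at 37 °C in complete medium. Cellular ATP read by CellTiter-Glo luminescence; AC50 from Hill fits of concentration-response.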

A short description of experiment [18]: Cell Viability - SH-SY5Y (AID 544; active = well fitted curve in the direction sought with a large enough effect; an effect the other way counts as inactive or inconclusive; note: nearly all actives have a fitted effect of over 55% in size; note: potency is the fitted concentration of half-maximal effect;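 for viability change, negative = cytotoxic: 0% = DMSO alone and -100% = 100 µM tamoxifen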). As to conditions: SH-SY5Y neuroblastoma cell viability; viability change, negative = cytotoxic: at 92.2 µM (top of the series). The procedure, abridged: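 SH-SY5Y human neuroblastoma cells (1500/well) incubated 5 h, then compound-treated 40 h at 37 °C in complete medium. Viability read as intracellular ATP by CellTiter-Glo luminescence after 20 min; AC50 from Hill-equation fits of qHTS concentration-response.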

Experiment [19] can be described thus: Cell Viability - Renal Proximal Tubule (AID 545; active = well fitted curve in the direction sought with a large enough effect; an effect the other way counts as inactive or inconclusive;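 note: 0% = DMSO only and -100% = 100 µM tamoxifen; nearly all actives have a fitted effect of over 40% in size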). As to conditions: renal proximal tubule cells viability, primary cells of rat origin; activity change, negative = cytotoxicity: at 91.7 µM (top of the series). A digest of the protocol: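 In this qHTS format, normal rat kidney-derived proximal tubule cells in complete culture medium receive compound titrations, then sit 40 hours at 37 °C before luciferase-based ATP quantitation; potency is reported as AC50 from concentration-response curves.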

Chain of Glucocorticoid receptor (Homo sapiens) (P04150 whole entry, looked up): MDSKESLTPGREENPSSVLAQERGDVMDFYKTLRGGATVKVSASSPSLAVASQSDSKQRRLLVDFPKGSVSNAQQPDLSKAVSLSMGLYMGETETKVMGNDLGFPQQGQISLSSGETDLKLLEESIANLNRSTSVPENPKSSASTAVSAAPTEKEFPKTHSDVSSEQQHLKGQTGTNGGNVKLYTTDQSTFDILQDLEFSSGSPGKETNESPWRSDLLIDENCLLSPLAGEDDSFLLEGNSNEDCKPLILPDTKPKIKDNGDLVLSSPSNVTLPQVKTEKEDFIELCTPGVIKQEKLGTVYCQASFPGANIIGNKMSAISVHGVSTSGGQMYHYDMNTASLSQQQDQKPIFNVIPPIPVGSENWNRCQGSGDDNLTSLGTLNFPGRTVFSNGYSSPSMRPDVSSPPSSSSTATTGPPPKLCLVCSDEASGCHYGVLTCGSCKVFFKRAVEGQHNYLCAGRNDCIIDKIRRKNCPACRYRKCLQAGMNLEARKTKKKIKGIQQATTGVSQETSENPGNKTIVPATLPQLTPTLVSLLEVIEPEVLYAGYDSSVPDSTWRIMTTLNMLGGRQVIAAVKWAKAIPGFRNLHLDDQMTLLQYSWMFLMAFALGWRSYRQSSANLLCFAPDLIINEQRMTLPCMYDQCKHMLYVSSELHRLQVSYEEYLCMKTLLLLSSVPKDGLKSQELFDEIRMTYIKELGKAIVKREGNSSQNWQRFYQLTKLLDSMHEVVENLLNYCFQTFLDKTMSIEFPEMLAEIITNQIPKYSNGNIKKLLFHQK
Chain of Cytochrome P450 1A2 (Homo sapiens) (P05177 whole entry, looked up): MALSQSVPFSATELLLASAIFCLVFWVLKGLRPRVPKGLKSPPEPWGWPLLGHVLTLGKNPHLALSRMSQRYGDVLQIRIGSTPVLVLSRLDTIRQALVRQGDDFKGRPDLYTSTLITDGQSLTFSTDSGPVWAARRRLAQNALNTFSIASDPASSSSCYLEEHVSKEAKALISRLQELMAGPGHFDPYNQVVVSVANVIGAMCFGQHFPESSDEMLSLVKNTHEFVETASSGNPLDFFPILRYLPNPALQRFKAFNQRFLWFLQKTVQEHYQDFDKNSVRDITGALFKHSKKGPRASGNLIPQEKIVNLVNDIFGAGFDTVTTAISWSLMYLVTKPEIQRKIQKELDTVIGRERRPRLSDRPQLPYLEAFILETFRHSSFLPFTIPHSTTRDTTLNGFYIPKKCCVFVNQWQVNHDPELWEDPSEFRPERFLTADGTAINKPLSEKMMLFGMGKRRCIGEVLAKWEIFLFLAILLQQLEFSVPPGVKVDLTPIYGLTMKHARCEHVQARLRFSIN

Take `COCCCCC(=NOCCN)c1ccc(C(F)(F)F)cc1`: the molecule was classed as inactive in [1] and in experiment [3]. Further, the Potency in experiment [2] was 158 nM (active) and 39.8 nM (active) and 15.8 nM (active); in experiment [5] it was > 46 µM and > 20.6 µM; in experiment [6] it was > 46 µM and > 20.6 µM. Also, the activity, negative = inhibition in experiment [4] (at 17.2 µM (top of the series)) is -3.51%; in experiment [4] (at 38 µM (top of the series)) it was -10.7%.
As for `CC(C)OC(=O)C(C)(C)Oc1ccc(C(=O)c2ccc(Cl)cc2)cc1`, the outcome in experiment [1] was inactive. In addition, the Potency in experiment [2] is 12.6 µM (active) and 5.01 µM (active); in [5] it was > 46 µM and > 20.6 µM; in experiment [6] it was > 46 µM and > 20.6 µM.
`COc1ccc(-c2coc3cc(O)cc(O)c3c2=O)cc1`: the call in experiment [1], in experiment [3] and in experiment [7] was inactive. Moreover, the Potency in [2] was 3.98 µM (active); in experiment [5], > 46 µM and > 20.6 µM; in experiment [6], greater than 46 µM. In [4] (at 17.2 µM (top of the series)), the activity, negative = inhibition was 5.25%.
As to `CCCNC(=O)NS(=O)(=O)c1ccc(Cl)cc1`, the outcome in experiment [1], in experiment [3] and in experiment [7] was inactive. Besides, the Potency result in [2], in experiment [14], in [16], in experiment [17], in experiment [18] and in experiment [19] was “inactive” throughout. Also, the Potency in experiment [8], in experiment [9], in experiment [10], in experiment [11], in experiment [12] and in [13] was greater than 92 µM throughout. Moreover, the Potency in experiment [5] is > 46 µM and > 20.6 µM; in experiment [6] it was > 46 µM and > 20.6 µM. Also, the activity, negative = inhibition in experiment [4] (at 17.2 µM (top of the series)) is -8.89% and -0.985%; in [4] (at 38 µM (top of the series)), -1.14%. The activity change, negative = cytotoxicity in experiment [15] is 4.29%.
Consider `O=c1cc(-c2ccc(O)cc2)oc2cc(O)cc(O)c12`, for which the Potency was greater than 92 µM in [8]; greater than 92 µM in [11]; > 46 µM and > 20.6 µM in experiment [5]; > 46 µM and > 20.6 µM in [6]; 25.1 µM (active) in experiment [18]. Besides, the activity, negative = inhibition in experiment [4] (at 17.2 µM (top of the series)) was -101% (active). The Potency entry in experiment [14] and in experiment [16] was “inactive” throughout. Moreover, the activity change, negative = cytotoxicity in [15] was -105% (active).
As for `CC(=O)N[C@@H](CS)C(=O)O`, the molecule was classed as inactive in experiment [1] and in experiment [3]. Further, the activity, negative = inhibition in [4] (at 17.2 µM (top of the series)) is 3.22%. In addition, the Potency in [5] is greater than 20.6 µM.
With `O=c1[nH]cnc2c1ncn2[C@H]1CC[C@@H](CO)O1`, the Potency in experiment [8], in experiment [9], in experiment [10], in experiment [11], in experiment [12] and in experiment [13] was greater than 92 µM throughout. For the same molecule, the Potency entry in [14], in experiment [16], in experiment [17], in [18] and in experiment [19] was “inactive” in each case. Besides, in experiment [15], the activity change, negative = cytotoxicity was 6.95%.
Consider `CC(C(=O)O)c1ccc(-c2ccccc2)c(F)c1` (stereo unspecified), for which the call in [1] and in [3] was inactive. Further, in [4] (at 17.2 µM (top of the series)), the activity, negative = inhibition was -6.1%. Moreover, the Potency in [5] is greater than 20.6 µM.
On to `CC(C)[C@H](CO)Nc1nc(Nc2ccc(C(=O)O)c(Cl)c2)c2ncn(C(C)C)c2n1`, for which the Potency result in experiment [2] was “inactive”. Moreover, the Potency in [5] and in experiment [6] was greater than 46 µM in each case. Moreover, in [7], the molecule was called inactive.
As to `CCCCCCCCCCCC1=C(O)C(=O)C=C(O)C1=O`, in experiment [2], the Potency result is “inactive”. The Potency in [5] and in experiment [6] was greater than 46 µM throughout. Moreover, the molecule was called inactive in experiment [7].
For `CN(C)CCC(c1ccccc1)c1ccccn1` (stereo unspecified), the Potency in experiment [8], in [9], in experiment [10], in experiment [11], in experiment [12] and in experiment [13] was greater than 92 µM in each case. For the same molecule, the molecule was called inactive in [7]. For the same molecule, the Potency entry in [14], in experiment [16], in experiment [17], in [18] and in [19] was “inactive” each time. For the same molecule, the activity change, negative = cytotoxicity in experiment [15] is -2.83%.
On to `CC(C)NCC(O)COc1cccc2[nH]ccc12` (stereo unspecified), for which the molecule was classed as inactive in [1] and in [3]. Moreover, in [4] (at 17.2 µM (top of the series)), the activity, negative = inhibition is 24.1%. For the same molecule, the Potency in experiment [5] is greater than 20.6 µM.
Regarding `COc1ccc(-c2coc3cc(O)ccc3c2=O)cc1`, the Potency in experiment [2] is 0.631 µM (active); in experiment [5], greater than 46 µM; in [6], greater than 46 µM. Also, in [7], the molecule was called inactive.
Turning to `COc1cccc(-c2cc(=O)c3ccccc3o2)c1N`, the Potency in [2] is 3.16 µM (active) and 200 nM (active); in experiment [5], greater than 46 µM; in experiment [6], greater than 46 µM. Further, the molecule was classed as inactive in [3] and in experiment [7].
